Assay results published in ChEMBL document CHEMBL3988442, “University of Dundee, Small-Polar-MMV Screening Library” (2021).
Hit rate of the full screen: of about 48,000 compounds, about 13,000 (27%) showed an effect of 50% or more. The list shows a part of the results.

These molecules were tested on Wolbachia pipientis (assay: Anti-Wolbachia Cell-Based Screen). Settings: 5 µM.
Assay type: functional
Design: scale not given: in the data most compounds retested in dose-response had high values

SMILES	Percent Effect [%]
O=C(CS(=O)(=O)Cc1nnnn1C1CC1)NCCc1ccccc1	-17.89
CC(NC(=O)Nc1cccnc1N1CCCC1)c1nncn1C (centres undefined)	-5.724
CN(C)S(=O)(=O)N1C[C@@H]2COC[C@]2(COc2ccccn2)C1.O=C(O)C(F)(F)F	82.39
COCC(=O)N1CCCC2(CCN(CCN3CCCC3)CC2)C1.O=C(O)C(F)(F)F.O=C(O)C(F)(F)F	18.87
O=C(c1cccs1)N1CCOCC2(C1)CN(c1ccccc1)C(=O)CO2 (centres undefined)	85.77
COc1ccc(CN2CC[C@H](c3nc4cccc(C(N)=O)c4[nH]3)C2)cc1	-8.435
COc1cccc(CC(C)NC(=O)c2ccc(CNC(C)=O)cc2)c1 (centres undefined)	-2.536
O=C(CCC(=O)c1cccs1)NC1(C(=O)NCC2CC2)CCCC1	1.426
O=C(Cc1csc(-c2ccc(Cl)cc2)n1)NC(C(=O)O)c1ccccc1 (centres undefined)	14.14
O=C(c1[nH]nc(C2CC2)c1Cl)N1CCN(C2CC2)C(=O)C1	-4.23
CNS(=O)(=O)CCn1cc(-c2cc3c(cc2OC)CCC3)nn1	-24.83
CC(Nc1cccc(CN2CCOC2=O)c1)C(=O)NC(N)=O (centres undefined)	6.904
NCc1cccc(-c2cccnc2C(=O)NCCN2CCOCC2)c1	178.8
Fc1ccc(CN2CCCC(c3cc4ncccc4[nH]3)C2)cc1 (centres undefined)	39.65
COCCCN(C)C(=O)c1nnn(-c2ccccc2Cl)c1C	-5.685
COCCNC(=O)[C@@H]1C[C@@H]2CCN(c3ncccn3)C[C@H]2O1.O=C(O)C(F)(F)F	90.69
CN(Cc1cn2c(n1)CN(C(=O)C1CCCO1)CC2)Cc1ccco1 (centres undefined)	5.5
Cc1nc(C)c(C(=O)Nc2cc(N3CCC(C)CC3)ncn2)s1	1.923
CN(c1ccc(CNC(=O)c2ccc(O)nc2)cc1)C1CCCCC1	6.661
CN(CC(F)(F)F)C(=O)CNC(=O)N1CCCC(N(C)C)C1 (centres undefined)	95.13
COc1cccc(N2CCN(C(=O)[C@H](O)C3CCCCC3)CC2=O)c1	-19.32
COCc1ccccc1C(=O)NCC(O)c1ccc(Cl)s1 (centres undefined)	11.9
CN(C)C(=O)COCC1CN(Cc2ccco2)Cc2ncn(C)c21.O=C(O)C(F)(F)F.O=C(O)C(F)(F)F (centres undefined)	91.74
COc1ccc(O[C@H]2COCCN(C(=O)c3ccno3)C2)cc1	-10.22
O=C(c1cnccn1)N1C[C@@H]2CC[C@H](C1)N(C(=O)CCc1ccsc1)C2	0.0629
CC1CCN(S(=O)(=O)N2CCC(Oc3cnccn3)CC2)CC1	109.5

SMILES	Percent Effect [%]
COc1ccc(Cl)cc1-c1cc(NC(=O)C2COCCO2)[nH]n1 (centres undefined)	-1.485
COCCN1CCO[C@@H]2CN(C(=O)NCc3cccnc3)CC[C@@H]2C1.O=C(O)C(F)(F)F.O=C(O)C(F)(F)F	-7.719
CCN(Cc1ccncc1)C(=O)c1cn(CCCc2ccccc2)nn1	-1.571
COc1nc2c(cc1C(=O)NCCc1nc3ccccc3s1)CCC2	-9.25
CCS(=O)(=O)N1CCOC2(CCCN(c3cccc(C#N)c3)C2)C1 (centres undefined)	-4.449
CC(C)NC(=O)[C@@H]1C[C@H](N)CN1C(=O)c1cc2c([nH]c1=O)CCCC2	1.783
CC(C)(C)c1cc(C(=O)N2CCOC(c3cnccn3)C2)[nH]n1 (centres undefined)	139
Cn1ccnc1CN1CCC2(CC1)CCN(c1cncnc1)C2=O.O=C(O)C(F)(F)F	-20.08
CC(C)(C)OC(=O)NC(C)(C)c1noc(Cn2ccnc2)n1	11.22
COC(=O)c1cccc(NC(=O)CN2CCN(S(C)(=O)=O)CC2)c1	0.7545
COc1ccc(CNCC(C)Oc2ccccn2)cc1Br.Cl (centres undefined)	9.774
COCCN(Cc1ccccn1)C(=O)CC1OCCc2ccsc21 (centres undefined)	1.398
COCC(=O)Nc1cc(Br)cnc1OCC(F)(F)F	-8.259
CN(C)c1nccc(N2CCO[C@H]3CN(Cc4nccn4C)C[C@H]32)n1.O=C(O)C(F)(F)F	90.41
Cc1ccc(CNc2ccn(CCC(N)=O)n2)c(Br)c1	-13.88
CCc1ccc2c(c1)C(CCNC(=O)CSC(F)(F)F)C(=O)N2 (centres undefined)	2.698
COc1cc(S(=O)(=O)N2CCCc3ccccc32)cc(C(=O)O)c1OC	4.14
O=C(N1CCCC1)N1CC[C@H]2OCC[C@@]2(COc2ncccc2F)C1.O=C(O)C(F)(F)F	-10.69
N#Cc1cccc(C(=O)N2CCn3c(Cn4cncn4)cnc3C2)c1	83.01
COCC(=O)N1CCc2nc(-c3cnccn3)nc(O)c2C1	104.8
COCCC(=O)NCc1ccc(-c2ccccc2C(=O)O)cn1	105.5
CC(C)(CC(=O)N(CC(N)=O)C1CCCC1)c1ccccc1	-10.15
CC(=O)Nc1nc(C(=O)NCCOc2ccccc2F)cs1	-9.068
c1ccc(CSc2nnc(C3CC3)s2)nc1	-7.286
CC(C)c1nc(C2CCCN2Cc2ccn(C)c(=O)c2)no1 (centres undefined)	-1.235
CCc1nc(C)sc1CNC1CCN(Cc2ccccc2)C1 (centres undefined)	-80.76

SMILES	Percent Effect [%]
O=C(c1cnn(-c2ccccc2Cl)c1)N1CCN(CCO)CC1	103.1
Cc1n[nH]cc1CNC1CCN(c2ccccc2)CC1.Cl	-14.69
O=C(N[C@@H]1CCNC[C@H]1O)c1ccc(O)c(Cl)c1	22.9
Cc1cnccc1CN1CC[C@@](C)(O)[C@H](Oc2cccc(F)c2)C1	113.3
COCC(=O)N1CCN(C(=O)c2cccs2)C[C@H]1C(=O)OC	-7.618
Cc1ccccc1N1CCCN(C(=O)CCc2ccncc2)CC1	5.689
Cc1cc(CN(C)C(=O)c2cccc(CCC(C)(C)O)c2)no1	3.557
O=C(Cn1ccc2ncccc2c1=O)N1CCCCC1	-19.73
CN(CCc1nc2cc(Cl)ccc2[nH]1)C(=O)c1ncn[nH]1	8.261
O=C(Cc1cccc(O)c1)N1CCCC(O)(CN2CCCC2)CC1 (centres undefined)	146.3
O=C1CN(S(=O)(=O)CC(F)(F)F)CC(O)CN1CCCc1ccccc1 (centres undefined)	73.93
CC(C)(C)c1nc(CNC2CCCN(c3cccnn3)C2)no1 (centres undefined)	-17.48
CN1C(=O)CCN(C(=O)C2CCCCC2)c2ccccc21	-31.28
CC1(C)CC(N(Cc2ccccc2)Cc2c[nH]cn2)CC(C)(C)N1.O=C(O)CC(O)(CC(=O)O)C(=O)O	113.6
CS(=O)(=O)NCCCN1CCCC1c1ccccc1 (centres undefined)	-6.695
O=C(CN1CCS(=O)(=O)CC1)NC1CCCc2ccccc21 (centres undefined)	8.057
O=C(NC1CC1)N1CCc2ncnc(-c3ccncc3)c2CC1.O=C(O)C(F)(F)F	-17.44
Cc1nccc(C(=O)N2CCCN(Cc3cnn(C(C)C)c3)CC2)n1	5.245
NC(=O)Nc1cccc(CNC(=O)CCCc2ccccc2)c1	3.307
Cc1csc(N2CCN(C(=O)CCc3ccccn3)CC2)n1	1.737
O=C(O)C(F)(F)F.O=C(c1ccc2[nH]ccc2c1)N1CC[C@@H]2CN(CC3CC3)CCO[C@@H]2C1	-56.17
Cc1nc(NC(=O)N2CCCC(N(C)C)C2)nn1C (centres undefined)	-14.3
CN1CCC(Cc2nc(-c3ccnn3C)n(Cc3ccccc3)n2)CC1	-2.907
Cc1cccc(NS(=O)(=O)c2cc(C(=O)O)oc2C)c1Cl	-7.287
OC(CNCCn1cccn1)c1ccc2c(c1)OCCO2 (centres undefined)	4.861
c1cnn(CC2CN(c3ncnc4c3CCC4)CCO2)c1 (centres undefined)	-17.69

SMILES	Percent Effect [%]
COc1ncnc(N(C)C)c1NC(=O)Cc1cc(F)ccc1F	-32.31
O=C(NCCN1CCOCC1)c1cc(COc2ccccc2F)[nH]n1	-10.47
CCn1cc(NC(=O)C2CCN(CCOC(C)C)CC2)cn1	-5.388
Cn1ccc(CN2CCCC(CNS(C)(=O)=O)C2)cc1=O (centres undefined)	2.475
COc1cccc2sc(N3CCN(C(=O)c4cc(C)on4)CC3)nc12	127.7
Cc1nc(C)n(CC2CCCN(CCOc3cccc(C#N)c3)C2)n1 (centres undefined)	-2.683
Cc1nc(C(NS(=O)(=O)N(C)C)c2ccccc2F)no1 (centres undefined)	-14.73
CCNC(=O)NC(=O)C(C)N1CCCc2cc(OC)ccc2C1 (centres undefined)	-0.429
Cc1ccc(OC2CCN(C(=O)Cc3c(C)[nH]c(=O)[nH]c3=O)CC2)cc1	33.83
Cc1cnn(CC2CCCN2CCCc2nc3ccccc3o2)c1 (centres undefined)	11.07
O=C1CC(c2cccnc2)C2(CCN(C(=O)N3CCOCC3)CC2)N1 (centres undefined)	18.29
Cc1ccc(-c2nnc(C3CCCN3S(=O)(=O)c3cnn(C)c3C)o2)s1 (centres undefined)	112
CC(C)(C)CN1CCCC12Cc1ccccc1CNC2=O (centres undefined)	188
CCc1c(C)nc2ccccc2c1N1CCC(C(=O)NC)CC1	-7.875
CC(C)CN1C(=O)CO[C@@H]2CN(C(=O)NC(C)C)C[C@H]21	-9.204
Cc1nc[nH]c1CN1CCn2nc(CN3CC[C@H](F)C3)cc2C1	-2.245
COc1cccc(CCC2CCCN(C(=O)c3ccc(=O)n(C)n3)C2)c1 (centres undefined)	-50.16
O=C(O)C(F)(F)F.O=C(c1ccccc1)N1C[C@@H]2CCCO[C@@H]2[C@H](N2CCCC2)C1	0.7695
c1csc(N2CCN(c3ncnc4sccc34)CC2)n1	140.7
Cc1scc(C(=O)N2CCC3(CC(=O)NC3=O)C2)c1-c1ccccc1 (centres undefined)	-14.34
CCN(CC)C(=O)[C@@H]1C[C@@H](N)CN1c1nc(N2CCCC2)nc(C)c1C	-2.729
CSCc1noc(-c2nc3c([nH]2)CCCNC3=O)n1	14.73
O=c1c2cccc(C(F)(F)F)c2ncn1C1CCNC1 (centres undefined)	-5.057
C=C(C)COc1cccc(C(=O)N2CCC(O)(c3ccccc3)CC2)c1	-7.065
CCc1nc(CN(C)C(=O)c2cc(CN(CC)CC)c(CC)o2)no1	113.6
Cc1ccc(NC2CCCN(Cc3ccc(Cl)cc3)C2)nn1 (centres undefined)	105.3
